According to PubChem BioAssay (Tox21):
Values joined by “and” are separate entries in the source; they are usually repeats but may differ in a detail not shown here. Equal values may be shown once. Results filed as inconclusive are left out. Where a call stands in place of a potency, no number is given. Some compounds were tested as several samples or in several runs, with calls that do not always agree. Active and inactive are the calls of the source. Unless noted, calls come from the whole dose curve; as a rule, active = well fitted curve in the direction sought with a large enough effect in the repeat runs; inconclusive = weak or mixed curves; inactive = no such curve, though single readings can be large; an effect the other way counts as inactive or inconclusive.

Experiments:
[1] = qHTS assay to test for compound auto fluorescence at 460 nm (blue) in HEK293 cell free culture (AID 720681)
Outline: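 Compounds were added to cell-free DMEM with 10% FBS and fluorescence read directly. The blue channel used 405 nm excitation and 460 nm emission, with triamterene as the reference fluorophore.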

[2] = qHTS assay to test for compound auto fluorescence at 535 nm (green) in HEK293 cell free culture (AID 720682)
Outline: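 Cell-free medium (DMEM, 10% FBS) receives compound or DMSO by pintool. Plate read directly at Ex 485/Em 535 nm. Signal converted to fluorescein equivalency.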

[3] = qHTS assay to test for compound auto fluorescence at 590 nm (red) in HEK293 cell free culture (AID 720683)
Outline: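 Cell-free wells of DMEM with 10% FBS received compound, and intrinsic fluorescence was read at excitation/emission 540/590 nm. Values expressed as equivalence to Rose Bengal sodium.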

[4] = qHTS assay to test for compound auto fluorescence at 590 nm (red) in HepG2 cell free culture (AID 720684)
Outline: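 Rose Bengal sodium served as the reference for red signal. Test compounds were dispensed into serum-containing MEM (10% FBS) without cells, and plates were read at 540/590 nm.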

[5] = qHTS assay to test for compound auto fluorescence at 460 nm (blue) in HepG2 cell free culture (AID 720685)
Outline: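 Cell-free plates of MEM plus 10% FBS received 23 nL compound or DMSO vehicle; blue-channel (405/460 nm) intensity scored against triamterene as reference fluorophore.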

[6] = qHTS assay to test for compound auto fluorescence at 535 nm (green) in HepG2 cell free culture (AID 720686)
[7] = qHTS assay to test for compound auto fluorescence at 460 nm (blue) in HepG2 cells (AID 720687)
Outline: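 HepG2 cells in MEM with 10% FBS, attached overnight at 37 C, were exposed to compound or DMSO for 1 hr at 37 C, 5% CO2. Blue fluorescence was read at 405/460 nm, with triamterene as reference fluorophore.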

[8] = target: Glucocorticoid receptor (Homo sapiens) (UniProt P04150); test: qHTS assay to identify small molecule agonists of the glucocorticoid receptor (GR) signaling pathway (AID 720691; active = well fitted activation curve with a large enough effect in the signal ratio in the repeat runs, not every such curve was filed as active; the % refers to the signal ratio); details: GR-bla HeLa, beta-lactamase reporter ratio, 18 h; activation: at 62.4 µM (top of the series)
Chain of Glucocorticoid receptor (Homo sapiens) (P04150 whole entry, looked up): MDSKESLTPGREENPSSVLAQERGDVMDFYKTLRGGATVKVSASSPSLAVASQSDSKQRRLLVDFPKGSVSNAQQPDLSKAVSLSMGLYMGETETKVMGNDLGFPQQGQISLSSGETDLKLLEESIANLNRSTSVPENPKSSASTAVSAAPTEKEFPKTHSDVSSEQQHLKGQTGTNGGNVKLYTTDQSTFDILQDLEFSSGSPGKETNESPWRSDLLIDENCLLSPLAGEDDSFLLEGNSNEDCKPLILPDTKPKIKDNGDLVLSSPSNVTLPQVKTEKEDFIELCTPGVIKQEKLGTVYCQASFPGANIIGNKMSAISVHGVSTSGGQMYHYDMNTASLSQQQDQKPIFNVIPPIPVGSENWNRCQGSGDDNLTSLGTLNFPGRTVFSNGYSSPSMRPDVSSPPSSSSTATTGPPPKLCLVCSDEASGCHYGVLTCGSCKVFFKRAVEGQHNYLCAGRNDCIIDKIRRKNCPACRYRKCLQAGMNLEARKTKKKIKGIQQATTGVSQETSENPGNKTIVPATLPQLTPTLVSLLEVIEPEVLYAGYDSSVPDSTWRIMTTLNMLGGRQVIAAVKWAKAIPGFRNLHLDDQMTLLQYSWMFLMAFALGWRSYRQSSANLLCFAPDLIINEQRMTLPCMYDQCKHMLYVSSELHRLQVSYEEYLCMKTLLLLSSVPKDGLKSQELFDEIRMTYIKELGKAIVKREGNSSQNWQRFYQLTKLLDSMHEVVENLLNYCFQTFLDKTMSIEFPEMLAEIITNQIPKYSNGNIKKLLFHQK
Outline: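 Measures GR pathway activation through a GRE-beta-lactamase reporter stably integrated in HeLa cells, with 18 h compound treatment at 37 C and fluorescence detection using a FRET substrate.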

[9] = target: Glucocorticoid receptor (Homo sapiens) (UniProt P04150); test: qHTS assay to identify small molecule antagonists of the glucocorticoid receptor (GR) signaling pathway (AID 720692; active = well fitted inhibition curve with a large enough effect in the signal ratio in the repeat runs, not every such curve was filed as active; the % refers to the signal ratio)
Outline: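 Tox21 10K library screened in concentration-response for blockade of dexamethasone (5 nM final)-induced GRE-bla reporter activity in HeLa cells; 18 h treatment, fluorescence read.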

[10] = qHTS assay to identify small molecule antagonists of the glucocorticoid receptor (GR) signaling pathway - cell viability counter screen (AID 720693); note: nearly all actives have a fitted effect of over 55% in size
[11] = qHTS assay for identifying genotoxic compounds that show differential cytotoxicity against isogenic chicken DT40 cell lines with known DNA damage response pathways - wild type cell line (AID 743012); note: nearly all actives have a fitted effect of over 60% in size; note: potency is the fitted concentration of half-maximal effect
Outline: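 Endpoint: CellTiter-Glo luminescence, 30 min RT. Cells: wild type DT40, 300/well. Exposure: compounds in DMSO, 40 h, 37 C/5% CO2, after ~0.5 h pre-incubation.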

[12] = qHTS assay for identifying genotoxic compounds that show differential cytotoxicity against isogenic chicken DT40 cell lines with known DNA damage response pathways - Rad54/Ku70 mutant cell line (AID 743015); note: nearly all actives have a fitted effect of over 60% in size; note: potency is the fitted concentration of half-maximal effect
[13] = qHTS assay to identify small molecule antagonists of the androgen receptor (AR) signaling pathway - cell viability counter screen (AID 743033; note: nearly all actives have a fitted effect of over 45% in size)
[14] = target: Androgen receptor (Homo sapiens) (UniProt P10275); test: qHTS assay to identify small molecule antagonists of the androgen receptor (AR) signaling pathway (AID 743035; active = well fitted inhibition curve with a large enough effect in the signal ratio in the repeat runs, not every such curve was filed as active; the % refers to the signal ratio)
Chain of Androgen receptor (Homo sapiens) (P10275 whole entry, looked up): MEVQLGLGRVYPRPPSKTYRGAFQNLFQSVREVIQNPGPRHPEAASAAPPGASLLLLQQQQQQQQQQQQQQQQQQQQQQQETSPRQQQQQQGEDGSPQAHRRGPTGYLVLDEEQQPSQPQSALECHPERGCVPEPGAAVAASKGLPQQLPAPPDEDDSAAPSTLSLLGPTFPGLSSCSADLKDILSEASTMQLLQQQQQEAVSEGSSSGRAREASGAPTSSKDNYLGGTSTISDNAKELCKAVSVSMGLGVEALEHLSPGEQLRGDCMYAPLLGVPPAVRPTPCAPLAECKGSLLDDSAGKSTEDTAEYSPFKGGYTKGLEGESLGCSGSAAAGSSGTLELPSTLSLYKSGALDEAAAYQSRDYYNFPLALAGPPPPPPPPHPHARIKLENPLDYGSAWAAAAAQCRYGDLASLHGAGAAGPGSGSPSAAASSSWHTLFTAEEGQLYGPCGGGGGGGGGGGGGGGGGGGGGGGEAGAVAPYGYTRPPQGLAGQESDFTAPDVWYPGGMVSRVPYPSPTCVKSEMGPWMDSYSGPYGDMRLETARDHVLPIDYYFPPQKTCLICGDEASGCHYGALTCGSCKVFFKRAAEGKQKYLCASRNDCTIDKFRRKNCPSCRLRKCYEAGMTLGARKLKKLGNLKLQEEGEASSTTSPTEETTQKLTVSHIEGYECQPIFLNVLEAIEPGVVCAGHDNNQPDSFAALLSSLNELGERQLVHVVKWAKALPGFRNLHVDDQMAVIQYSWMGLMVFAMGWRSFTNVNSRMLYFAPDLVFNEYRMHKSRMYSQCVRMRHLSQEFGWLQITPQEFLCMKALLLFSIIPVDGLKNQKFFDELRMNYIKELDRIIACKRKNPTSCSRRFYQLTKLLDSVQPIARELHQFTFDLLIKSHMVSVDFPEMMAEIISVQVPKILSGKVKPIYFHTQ
Outline: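 R1881 agonist challenge of a HEK293 UAS-beta-lactamase AR reporter line in the presence of compound (16 h, 37C); signal taken as FRET fluorescence after 2 h with LiveBLAzer B/G substrate at room temperature.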

[15] = target: Androgen receptor (Homo sapiens) (UniProt P10275); test: qHTS assay to identify small molecule agonists of the androgen receptor (AR) signaling pathway (AID 743036; active = well fitted activation curve with a large enough effect in the signal ratio in the repeat runs, with a control signal flat, not every such curve was filed as active; the % refers to the signal ratio)
Outline: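 AR-bla HEK293 cells, 2,000/well; 4 h preincubation 37C/5% CO2; compound (DMSO) 16 h at 37C; LiveBLAzer B/G FRET substrate 2 h RT; fluorescence intensity read-out.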

[16] = target: Androgen receptor (Homo sapiens) (UniProt P10275); test: qHTS assay to identify small molecule agonists of the androgen receptor (AR) signaling pathway using the MDA cell line (AID 743040; note: nearly all actives have a fitted effect of over 20% in size)
Outline: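 Luciferase read-out, ONE-Glo, 30 min RT. Cells: MDA-kb2 AR-luc, MMTV promoter with AR and GR response elements. Compound exposure 16 h, 37C, 0% CO2, after 5 h pre-incubation. qHTS agonist mode.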

[17] = qHTS assay to identify small molecule antagonists of the androgen receptor (AR) signaling pathway using the MDA cell line - cell viability counter screen (AID 743041; note: nearly all actives have a fitted effect of over 45% in size)
Outline: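 Cytotoxicity counter screen: MDA-kb2 AR-luc cells, compound + R1881, 16 h, 37C, 0% CO2; CellTiter-Fluor added at 15.5 h, fluorescence read after 30 min.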

[18] = target: Androgen receptor (Homo sapiens) (UniProt P10275); test: qHTS assay to identify small molecule antagonists of the androgen receptor (AR) signaling pathway using the MDA cell line (AID 743042; note: nearly all actives have a fitted effect of over 55% in size)
Outline: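 MDA-kb2 breast carcinoma cells carrying MMTV-luciferase (AR/GR responsive) were co-treated with compounds and the agonist R1881 for 16 h at 37C. Inhibition read as ONE-Glo luminescence; CellTiter-Fluor fluorescence measured in parallel for cytotoxicity.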

[19] = qHTS assay for identifying genotoxic compounds that show differential cytotoxicity against isogenic chicken DT40 cell lines with known DNA damage response pathways - Rev3 mutant cell line (AID 743014); note: nearly all actives have a fitted effect of over 55% in size

O=C(O)c1ccccc1C(c1ccc(O)cc1)c1ccc(O)cc1
outcome [1]: inactive
outcome [2]: inactive
outcome [3]: inactive
outcome [4]: inactive
outcome [5]: inactive
outcome [6]: inactive
outcome [7]: inactive
Potency [8]: inactive
Potency [9]: inactive
outcome [10]: inactive
Potency [11]: inactive
Potency [12]: inactive
Potency [13]: inactive
outcome [14]: inactive
Potency [15]: inactive
Potency [16]: inactive
Potency [17]: inactive
outcome [18]: inactive

CCCCC(CC)COC(=O)CS (stereo not drawn)
outcome [1]: inactive
outcome [2]: inactive
outcome [3]: inactive
outcome [4]: inactive
outcome [5]: inactive
outcome [6]: inactive
outcome [7]: inactive
Potency [8]: inactive
Potency [9]: inactive
outcome [10]: inactive
Potency [11]: inactive
Potency [19]: inactive
Potency [12]: inactive and 61.1 µM (active)
Potency [13]: inactive
Potency [17]: inactive

CCN(CC)CCCC(C)Nc1ccnc2cc(Cl)ccc12 (stereo not drawn)
outcome [1]: inactive
outcome [2]: inactive
outcome [3]: inactive
outcome [4]: inactive
outcome [5]: inactive
outcome [6]: inactive
outcome [7]: inactive
Potency [8]: inactive
Potency [9]: inactive
outcome [10]: inactive
Potency [11]: 21.1 µM (active)
Potency [12]: 18.8 µM (active)
Potency [13]: inactive
viability change, negative = cytotoxic [17]: -15.9% [at 8.47 µM] (inactive)

Cc1ccc2oc(=O)ccc2c1
outcome [1]: inactive
outcome [2]: inactive
outcome [3]: inactive
outcome [4]: inactive
outcome [5]: inactive
outcome [6]: inactive
outcome [7]: inactive
Potency [8]: inactive
Potency [9]: inactive
outcome [10]: inactive
Potency [11]: inactive
Potency [12]: inactive
Potency [13]: inactive
Potency [17]: inactive

ON=C1CCCCC1
outcome [1]: inactive
outcome [2]: inactive
outcome [3]: inactive
outcome [4]: inactive
outcome [5]: inactive
outcome [6]: inactive
outcome [7]: inactive
Potency [8]: inactive
Potency [9]: inactive
outcome [10]: inactive
Potency [11]: inactive
Potency [19]: inactive
Potency [12]: inactive
Potency [13]: inactive
Potency [17]: inactive

CC(=O)CC(=O)Nc1ccccc1
outcome [1]: inactive
outcome [2]: inactive
outcome [3]: inactive
outcome [4]: inactive
outcome [5]: inactive
outcome [6]: inactive
outcome [7]: inactive
Potency [8]: inactive
Potency [9]: inactive
outcome [10]: inactive
Potency [11]: inactive
Potency [19]: inactive
Potency [12]: inactive
Potency [13]: inactive
Potency [17]: inactive

O=C(O)CCCCCCCCCCC(=O)O
outcome [1]: inactive
outcome [2]: inactive
outcome [3]: inactive
outcome [4]: inactive
outcome [5]: inactive
outcome [6]: inactive
outcome [7]: inactive
Potency [8]: inactive
Potency [9]: inactive
outcome [10]: inactive
Potency [11]: inactive
Potency [19]: inactive
Potency [12]: inactive
Potency [13]: inactive
Potency [17]: inactive

O=c1[nH]c(=O)n([C@H]2CCCO2)cc1F
outcome [1]: inactive
outcome [2]: inactive
outcome [3]: inactive
outcome [4]: inactive
outcome [5]: inactive
outcome [6]: inactive
outcome [7]: inactive
outcome [10]: inactive
Potency [11]: inactive
Potency [12]: inactive
Potency [13]: inactive
Potency [17]: inactive

CCCCCCCC(=O)OC
outcome [1]: inactive
outcome [2]: inactive
outcome [3]: inactive
outcome [4]: inactive
outcome [5]: inactive
outcome [6]: inactive
outcome [7]: inactive
outcome [10]: inactive
Potency [11]: inactive
Potency [19]: inactive
Potency [12]: inactive
Potency [13]: inactive
Potency [17]: inactive

CCCCN(CCCC)CCCC
outcome [1]: inactive
outcome [2]: inactive
outcome [3]: inactive
outcome [4]: inactive
outcome [5]: inactive
outcome [6]: inactive
outcome [7]: inactive
Potency [8]: inactive
Potency [9]: inactive
outcome [10]: inactive
Potency [11]: inactive
Potency [12]: inactive
Potency [13]: inactive
Potency [17]: inactive

COc1ccc2cc([C@H](C)C(=O)O)ccc2c1
outcome [1]: inactive
outcome [2]: inactive
outcome [3]: inactive
outcome [4]: inactive
outcome [5]: inactive
outcome [6]: inactive
outcome [7]: inactive
outcome [10]: inactive
Potency [13]: inactive
Potency [17]: inactive

O=C(O)[C@H](O)[C@@H](O)[C@H](O)[C@H](O)CO
outcome [1]: inactive
outcome [2]: inactive
outcome [3]: inactive
outcome [4]: inactive
outcome [5]: inactive
outcome [6]: inactive
outcome [7]: inactive
outcome [10]: inactive
Potency [11]: inactive
Potency [19]: inactive
Potency [12]: inactive
Potency [13]: inactive
Potency [17]: inactive
